Results on 31 molecules are retold here after ChEMBL document CHEMBL1961873, “Compounds: GSK PKIS; Assays: Nanosyn kinase panel” (2012).

Where “and” joins values, the source holds several entries; their conditions need not be identical. Identical values can stand only once.
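Note: reported figure is the mean inhibition of JNK2.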

This test deals with Mitogen-activated protein kinase 9 (Homo sapiens) (UniProt P45984). Conditions: at 1 µM.
Sequence of Mitogen-activated protein kinase 9 (Homo sapiens) (P45984 whole entry, looked up): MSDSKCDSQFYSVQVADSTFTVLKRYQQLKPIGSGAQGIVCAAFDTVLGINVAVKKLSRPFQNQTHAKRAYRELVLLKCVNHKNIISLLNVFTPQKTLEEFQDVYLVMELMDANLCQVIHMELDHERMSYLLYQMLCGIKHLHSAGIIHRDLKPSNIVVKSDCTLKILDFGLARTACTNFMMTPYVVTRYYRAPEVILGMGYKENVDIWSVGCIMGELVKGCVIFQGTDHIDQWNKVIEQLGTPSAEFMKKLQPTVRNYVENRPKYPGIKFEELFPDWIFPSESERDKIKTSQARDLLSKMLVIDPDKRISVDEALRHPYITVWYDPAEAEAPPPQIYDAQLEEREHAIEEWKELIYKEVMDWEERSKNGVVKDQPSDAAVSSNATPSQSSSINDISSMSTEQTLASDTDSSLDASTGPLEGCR
Molecule `CNC(=O)c1ncccc1Nc1nc(Nc2cc3c(cc2OC)CCCN3C(=O)CN(C)C)nc2[nH]ccc12` had an inhibition of 9.19%.

In the case of `Cc1ccc(-c2cc3c(NC(=O)C4CC4)ncnc3o2)cc1`, the inhibition came to 5.49%.

In the case of `CNC(=O)c1sc(-n2cnc3cc(OC)c(OC)cc32)cc1OCc1ccccc1C(F)(F)F`, the inhibition is 4.22%.

With `O=C(O[C@H]1CN[C@H](C#Cc2cc3ncnc(Nc4ccc5c(ccn5Cc5cc(F)ccc5F)c4)c3s2)C1)N1CCOCC1`, the inhibition is 5.74%.

Take `CN1CCN(Cc2ccc(-c3cc4ncnc(Nc5ccc(OCc6cccc(F)c6)c(Cl)c5)c4s3)o2)CC1`: the inhibition was 2.65% and 8.42%.

On to `CCn1c(-c2nonc2N)nc2cncc(C(=O)NCCNC)c21`, for which the inhibition is 4.73%.

For `CCS(=O)(=O)c1ccc(OC)c(Nc2ncc(-c3cccc(F)c3)o2)c1`, the inhibition amounted to 7.11%.

Turning to `COC(=O)Nc1nc2cc(Oc3ccc(NC(=O)Nc4ccccc4)cc3)ccc2[nH]1`, the inhibition is 3%.

With `COc1c(C(N)=O)cc(-c2ccc(Cl)cc2)cc1-c1ccc(S(N)(=O)=O)cc1`, the inhibition came out at 8.22%.

For `CC1(C)CC(n2cnc(-c3ccc(F)cc3)c2-c2ccnc(N)n2)CC(C)(C)N1`, the inhibition is 4.24%.

In turn, `CCCNc1cccc(-n2ncc3c(N/N=C/c4ccncc4)ncnc32)c1` came in with an inhibition of 6.14%.

In the case of `CN(c1ccc(NC(=O)NCCN2CCOCC2)cc1)c1ccnc(Nc2ccc(CS(C)(=O)=O)cc2)n1`, the inhibition turned out to be 3.59%.

Regarding `CCOc1ccc2c(-c3ccnc(Nc4cc(OC)cc(C(F)(F)F)c4)n3)cnn2n1`, the inhibition came out at 5.36%.

In the case of `COc1cccc(-n2ncc3c(N/N=C/c4ccc(C(=O)NCCN(C)C)cc4)ncnc32)c1`, the inhibition is 3.96%.

For the molecule `COc1ccc(-c2nn3ncccc3c2-c2ccnc(Nc3ccc(F)c(F)c3)n2)cc1`, the inhibition came out at 23.9%.

In turn, `Cc1c2ccc(N(C)c3ccnc(Nc4cccc(S(N)(=O)=O)c4)n3)cc2nn1C` displayed an inhibition of 7.66%.

Regarding `N#Cc1cccc(Nc2ncc(-c3ccccc3)o2)c1`, the inhibition was found to be 2.85%.

`CC1=C(C(=O)Nc2ccc3[nH]ncc3c2)C(c2ccc(F)cc2)N=C(c2ccc(C(F)(F)F)nc2)N1` (stereo unspecified) registered an inhibition of 4.98%.

Take `NS(=O)(=O)c1ccc(N/N=C2\C(=O)Nc3cccc(CCc4ccncc4)c32)cc1`: the inhibition worked out at 1.61%.

`O=C(O[C@H]1CN[C@H](C#Cc2cc3ncnc(Nc4ccc5c(cnn5Cc5ccccc5)c4)c3s2)C1)N1CCOCC1` gave an inhibition of 0.13%.

In turn, `CS(=O)(=O)Nc1ccc(-c2cc(-c3ccccc3)cc(C(N)=O)c2N)cc1` registered an inhibition of 1.19%.

The molecule `FC(F)(F)CNc1nccc(-c2cnn3ncccc23)n1` came in with an inhibition of 4.42%.

`CS(=O)(=O)CCNCc1ccc(-c2ccc3ncnc(Nc4ccc(OCc5ccccc5)cc4)c3c2)o1` came in with an inhibition of 2.48%.

`CN(C)CCNC(=O)Nc1ccc(N(C)c2ccnc(Nc3ccc(CS(C)(=O)=O)cc3)n2)cc1` registered an inhibition of 5.22%.

Take `NC(=O)c1ccc2c(-c3ccnc(NCCCO)n3)c(-c3ccc(F)cc3)nn2c1`: the inhibition is 82.2%.

`c1ccc(-c2n[nH]cc2-c2ccnc(-c3ccc(OCCn4ccnc4)cc3)c2)nc1` had an inhibition of 8.69%.

`c1cnn2ncc(-c3ccnc(NCCCN4CCOCC4)n3)c2c1`: the inhibition turned out to be 5.01%.

For the molecule `CN1CCC(n2cnc(-c3ccc(F)cc3)c2-c2ccnc(NCCO)n2)CC1`, the inhibition was 37.3%.

In turn, `COc1cc(N2CCN(C(C)C)CC2)ccc1Nc1nc(Nc2cccc3ncccc23)c2cc[nH]c2n1` came in with an inhibition of 5.14%.

Take `COc1ccc(Nc2ncc(-c3ccccc3)o2)cc1OC`: the inhibition was determined as 8.77%.

`CC1=C(C(=O)Nc2ccc3[nH]nc(C)c3c2)C(c2ccc(C(F)(F)F)cc2)CC(=O)N1` (stereo unspecified) registered an inhibition of 3.81%.
